Data taken from PubChem BioAssay AID652115 (Broad Institute, 2013).
Screen size: about 330,000 compounds; about 3,800 (1.2%) were called active. No stated cut-off is given here; in the data, active means inhibition above about 15%; inconclusive means no clear call, values can overlap the other calls; inactive means below that. The entries come from a sample that favours actives as a whole.

What follows are compounds tested against NAD-dependent protein deacylase sirtuin-5, mitochondrial (Homo sapiens) (UniProt Q9NXA8) (assay: blockers of sirtuin-5 deacylase activity – biochemical, fluorescence imaging, single point, set 5, primary screen (AID 652115)). Conditions: Purified SirT5, succinyl-peptide AMC, trypsin-coupled fluorescence; at 15 µM; active compounds read high.
NAD-dependent protein deacylase sirtuin-5, mitochondrial (Homo sapiens), sequence (Q9NXA8 whole entry, looked up): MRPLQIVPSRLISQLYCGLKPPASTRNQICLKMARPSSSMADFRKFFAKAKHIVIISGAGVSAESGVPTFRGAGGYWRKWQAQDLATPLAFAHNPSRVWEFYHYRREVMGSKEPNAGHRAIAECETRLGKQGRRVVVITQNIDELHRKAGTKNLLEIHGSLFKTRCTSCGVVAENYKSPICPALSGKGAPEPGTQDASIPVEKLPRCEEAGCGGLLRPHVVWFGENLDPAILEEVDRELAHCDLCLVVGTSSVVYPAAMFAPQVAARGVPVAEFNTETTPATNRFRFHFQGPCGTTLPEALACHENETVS

| Structure (SMILES) | inhibition |
| --- | --- |
| O=C(COC(=O)Cc1ccccc1)Nc1ccc(F)cc1 | -1.48% (inactive) |
| CC(=O)Nc1ccc(C(=O)C(Cc2ccccc2)N(C)C)cc1 (stereo not given) | 18.6% (active) |
| COc1ccc(CN2C(=O)NC(=O)/C(=C\c3ccc(OC)c(OC)c3OC)C2=O)cc1 | -0.842% (inactive) |
| O=C1NCN(c2ccccc2)C12CCN(C(c1cccs1)c1nnnn1C1CCCCC1)CC2 (stereo not given) | 3.05% (inactive) |
| COc1cccc(N2C(=O)NC(=O)/C(=C\c3cn(C)c4ccccc34)C2=O)c1 | -7.3% (inactive) |
| COc1ccc(N2C(=O)/C(=C/c3ccco3)C(=O)NC2=S)cc1 | 44.4% (active) |
| CC(Cc1ccccc1)NC=O (stereo not given) | -0.859% (inactive) |
| COC(=O)[C@H]1[C@H](CO)[C@H]2Cn3c(cccc3=O)[C@H]2N1CC1CC1 | 0.308% (inactive) |
| COC(=O)C1=C(c2ccc(OCc3ccccc3)cc2)C[C@@H]2CC[C@H]1N2C(=O)NCc1cccc(F)c1 | -8.66% (inactive) |
| S=C(NCCc1ccccc1)N1Cc2cc(N3CCOCC3)ccc2-n2nncc2C1 | 0.564% (inactive) |
